# Screening data (PubChem BioAssay)
# The list is not random: actives were taken first. Their share in the collection is about 2.4%.
# D2 ag-1 = agonists of human D2 dopamine receptor (beta-arrestin). 360,000 compounds, 0.084% hits. activation, % (test concentration not listed). AID 624465. DiscoveRx PathHunter D2 beta-arrestin, luminescence, 90 min; 100% = 57 uM dopamine signal; in the data active means activation above about 40%
# Target sequence (P14416 whole entry, looked up): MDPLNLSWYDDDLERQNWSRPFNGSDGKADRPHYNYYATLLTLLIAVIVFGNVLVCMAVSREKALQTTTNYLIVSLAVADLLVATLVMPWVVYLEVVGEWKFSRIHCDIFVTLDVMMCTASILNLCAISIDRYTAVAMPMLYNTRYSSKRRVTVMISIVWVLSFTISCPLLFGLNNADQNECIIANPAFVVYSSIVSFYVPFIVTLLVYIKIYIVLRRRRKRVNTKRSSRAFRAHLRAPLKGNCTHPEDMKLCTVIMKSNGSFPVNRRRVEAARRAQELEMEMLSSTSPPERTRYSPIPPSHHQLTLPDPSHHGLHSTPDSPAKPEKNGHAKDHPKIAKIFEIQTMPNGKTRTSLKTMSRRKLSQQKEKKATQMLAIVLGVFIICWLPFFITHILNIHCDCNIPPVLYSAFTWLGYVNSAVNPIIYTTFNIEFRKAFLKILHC
#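 DiscoveRx PathHunter D2 beta-arrestin cells (2,100/well) attached overnight, then compound-stimulated 90 min at 37 C in HBSS/10 mM HEPES/0.1% Tween-20 buffer; beta-galactosidase complementation read by luminescence after 1 h at ambient temperature. Dopamine 57 uM final (EC100) as control.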
# D2 antagonist = antagonizes the human D2 dopamine receptor. P14416. inhibition, % at 10 µM. HEK293 TREx D2 cells, calcium flux, dopamine EC80. 340,000 compounds, 2% hits; in the data active means inhibition above about 30%; inactive means below that, where a call was filed; further: 0% is about no effect
#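 Compounds are added to dye-loaded, induced HEK293 T-REx cells coupled to calcium release via D2; after a 3 min kinetic read an EC80 dopamine stimulus is given and fluorescence is recorded for 3 more min.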
# D2 ag-2 = D2 dopamine receptor (human) agonism. 340,000 compounds, 0.53% hits. activation, % at 2 µM. AID 485358. HEK293 T-REx D2 cells, calcium flux agonist mode;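 active means activation over 3 SD above normal in the single-dose calcium agonist read, cut at about 30% in these data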; further: 0% is about no effect
#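 Tetracycline-induced HEK293 Trex cells with D2 receptor force-coupled to calcium signaling, plated overnight at 30 C and loaded with no-wash calcium dye. Calcium flux read kinetically for 180 s after compound addition; responses flag agonists.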
# D2 PAM-1 = positive allosteric modulators of human D2 dopamine receptor. P14416. 340,000 compounds, 0.34% hits. HEK293 T-REx D2, calcium flux, EC20 dopamine potentiation. potentiation, % at 10 µM;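 active means potentiation over 3 SD above the plate norm, cut at about 30% in these data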; further: 0% is about no effect
#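 Tetracycline-induced HEK293 T-REx cells force-coupled to calcium signalling expressed D2; compounds were pin-added after a 10 s baseline, read kinetically 180 s, then an EC20 dopamine challenge followed with a further 180 s calcium read.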
# D2 PAM-2 = potentiates the human D2 dopamine receptor allosterically. DiscoveRx D2 beta-arrestin cells, luminescence, 90 min; 100% = 57 uM dopamine signal. potentiation, % (test concentration not listed). 360,000 compounds, 0.23% hits. AID 624464; in the data active means potentiation above about 50%
#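 D2 cells co-treated with compound plus 50 nM dopamine (EC20) for 90 min at 37 deg C to detect potentiation. Beta-arrestin recruitment was read as enzyme-fragment luminescence after 1 h at ambient temperature. Full response was set by 57 uM dopamine.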
# Active calls of the source: *; · = no result shown; ! = a repeat was not active.
SMILES,D2 ag-1,D2 antagonist,D2 ag-2,D2 PAM-1,D2 PAM-2
Cc1ccc(/C(N)=N/OC(=O)c2ccco2)cc1,4,-2,1,-7,56*
COc1ccc(N2CCN(C(=O)CSc3nnnn3C3CC3)CC2)cc1,-1,32*,1,-15,-2
CC(C)c1nc(SCC(=O)Nc2nccs2)c2ccccc2n1,-3,-5,0,-28,-5
COC(=O)c1ccsc1NC(=O)CSc1nnnn1-c1ccccc1SC,1,-1,0,37*,-4
O=c1c2ccccc2[nH]c(=S)n1CCCN1CCC(Cc2ccccc2)CC1,1,82*,-2,-28,-24
O=C(c1cccs1)N1CCN(c2ccccc2)CC1,-2,31*,0,-2,-4
COc1ccccc1N(Cc1cc2cccc(C)c2[nH]c1=O)C(=O)c1cccc(Cl)c1,·,·,-1,20,·
O=C(NC1CCN(Cc2ccccc2)CC1)C(NS(=O)(=O)c1cccc2nsnc12)c1ccccc1 (stereo not given),0,35*,-1,-18,-11
O=C1Cc2cc(CCN3CCN(c4nsc5ccccc45)CC3)c(Cl)cc2N1,·,84*,0,-25,·
O=C(CCN1CCCCCC1)Nc1cccc(F)c1,-3,-7,0,-20,-18
Cc1nn(C)c2c1c(-c1ccccc1)cc(=O)n2Cc1ccccc1Cl,·,·,0,-11,·
Cc1ccc(CNC(=O)CN2C(=O)CSc3ccc(S(=O)(=O)N(C)C)cc32)cc1,·,·,0,-7,·
CCOC(=O)c1c(C)[nH]c(C)c1S(=O)(=O)NCC1CCN(Cc2ccc(C)cc2)CC1,-2,87*,0,-24,-32
CCOc1cc(C(=O)Nc2ccc(-c3nnc4n3CCCCC4)cc2)cc(OCC)c1OCC,·,·,·,-5,·
CCN1CCN(CC(=O)N2CCCC(C(=O)c3ccc(Oc4ccccc4)cc3)C2)CC1 (stereo not given),0,9,0,14,14
O=C(CCN1CCN(Cc2ccccc2)CC1)Nc1ccc(OCc2ccccc2)cc1,0,42*,0,-19,-22
CC(=O)N1CCC(C(=O)NCCOc2cccc(C)c2)CC1,1,35*,-1,-2,1
COc1ccc(CN2CCNC(=O)C2CC(=O)NC2CCCC2)c(C)c1C (stereo not given),-2,-2,0,4,-6
Cc1ccc(N2CCN(CC(O)COc3ccc([N+](=O)[O-])cc3)CC2)cc1 (stereo not given),3,10,0,-14,-9
O=C(Nc1cccc([N+](=O)[O-])c1)Nc1cccc([N+](=O)[O-])c1,-10,25,3,-2,-10
O=C1C(Cl)=C(O)C2(Cl)C(Cl)=C(Cl)C12Cl (stereo not given),2,·,·,·,3
COc1cccc(NC(=O)C2CCCO2)c1 (stereo not given),5,5,0,2,-10
CCOCC(=O)Nc1ccc(OCc2ccccc2)cc1,-7,1,0,1,-1
CCOCCCNC(=O)c1c[nH]c2ccc(S(=O)(=O)Nc3cccc(Cl)c3C)cc2c1=O,·,·,-1,-4,·
CC(C(=O)Nc1ccc(OCc2ccccc2)cc1)N1CCCC1 (stereo not given),3,7,0,-2,1
SMILES,D2 ag-1,D2 antagonist,D2 ag-2,D2 PAM-1,D2 PAM-2
O=C(CSc1nccn1-c1ccc(F)cc1)Nc1ccc2c(c1)OCO2,-4,-29,1,39*,-8
CCCN[C@H]1CCc2nc(N)sc2C1,74*,·,·,·,80*
Clc1ccc(-c2ccc(CN3CCCCC3)o2)cc1,-3,78*,0,-28,-66
O=C(NCC(Cl)c1ccc2ccccc2c1)c1c(F)cccc1F (stereo not given),2,69*,0,0,-13
Cc1cc(C(=O)OC(C)C(=O)Nc2nc(-c3ccccc3)cs2)c(C)o1 (stereo not given),-1,-8,-1,28,3
CN(CCNC(=O)c1ccc(/C=N/O)nc1)Cc1ccccc1,-6,61*,1,-26,-36
CC(C)c1nc(C#N)c(NCCCn2ccnc2)o1,-4,43*,0,-16,-10
COc1ccccc1CNC(=O)N[C@@H](Cc1ccccc1)C(=O)O,-1,37*,0,0,-6
Fc1ccccc1Cn1c(-c2ccccc2)nc2ccccc21,·,·,·,12,·
CSc1ccc(/C=C/C(=O)OCC(=O)c2ccc[nH]2)cc1,-4,50*,1,13,-6
COc1ccc(C2(NC(C)=O)CCN(C(=O)c3ccco3)CC2)cc1,-6,33*,0,9,-8
CC1CN(CN2C(=O)c3ccccc3C2=O)CC(C)O1 (stereo not given),-1,11,-1,4,-7
CN(C)C(=O)c1cc(C(=O)Cc2ccccc2)c[nH]1,-4,37*,1,5,-13
CCOC(=O)c1c(NC(C)=O)sc2c(O)c(Br)cc(Br)c12,2,36*,0,7,13
N#CCc1ccc(C(=O)c2ccccc2)s1,4,40*,0,16,-2
CC(C)(C)c1ccc(OCC(=O)Nc2ccc(C(=O)OC3CCCCC3)cc2)cc1,·,·,0,-3,·
Cc1noc(/C=C/N(C)C)c1S(=O)(=O)N1CCCC(C(=O)Nc2ccc(F)cc2F)C1 (stereo not given),1,54*,0,-1,-5
COC(=O)c1ccc(NC(=O)Cn2c(=O)nc(-c3ccccc3)c3ccccc32)cc1,·,·,6,1,·
Cc1ccc(-c2nc3ncccn3c2Nc2ccc3c(c2)OCO3)o1,11,-4,0,12,63*
COc1ccccc1OCCCn1c(=O)oc2ccc(C)cc21,-2,-7,0,4,1
CCc1noc(C)c1C(=O)NNC(=O)c1cc(OC)c(OC)c(OC)c1,1,-10,0,-1,-6
CC(C)(C)c1ccc(/C=N/NC(=O)c2ccccn2)cc1,-4,3,1,-14,-6
CCOc1ccc(NC(=O)CCC(=O)NNC(=O)COc2ccccc2C)cc1,-5,36*,-1,-4,0
CCc1cccc(NC(=O)Nc2cccs2)c1,1,32*,1,-11,-38
Cc1ccc(/C=[N+](\[O-])c2ccc(N(C)C)cc2)c2nsnc12,3,48*,9,-4,8
